Bioassay records (PubChem BioAssay)
JMJD2A Tudor: blocks the human JMJD2A Tudor domain; AlphaScreen JMJD2A-Tudor / H3K4me3 peptide binding; Potency, µM (highest dose often 114 µM), for the others: at the top dose activity change, negative = inhibition, hits mostly inhibitors; actives 4.4% (n = 390,000); AID 504339; further: potency means the concentration at half of the fitted maximal effect; on the % scale 0 is the no-effect control and ±100 the full control effect; nearly all actives have a fitted effect of over 50% in size
BAZ2B inh: BAZ2B (human) inhibition; AlphaScreen BAZ2B-H3K14Ac peptide displacement; Potency, µM (doses to about 114 µM), for the others: at the highest dose activity change, negative = inhibition, most hits filed as inhibitors; actives 4.4% (n = 360,000); AID 504333; Q9UIF8; further: potency means the concentration at half of the fitted maximal effect; on the % scale 0 is the no-effect control and ±100 the full control effect; nearly all actives have a fitted effect of over 60% in size
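Inhibition is scored as reduced AlphaScreen emission. The BAZ2B/b-H3(5-23)K14Ac complex (50 nM each) in PBS pH 7.4, 0.01% Tween-20 meets compound (up to 110 uM) for 30 min at RT before bead addition.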
Six1-Eya2 blk: inhibitors of human Six1/Eya2 interaction | AlphaScreen GST-Six1/His-Eya2 binding, biochemical; stronger effect = lower value | Q15475+O00167 | actives 0.56% (n = 360,000) | AID 651725 | activity change, % (no concentration beside the values); in the data active means activity change below about -65%; inconclusive means mostly about -30% to -63%; further: on the % scale 0 is the no-effect control and ±100 the full control effect
Target sequence (O00167 whole entry, looked up): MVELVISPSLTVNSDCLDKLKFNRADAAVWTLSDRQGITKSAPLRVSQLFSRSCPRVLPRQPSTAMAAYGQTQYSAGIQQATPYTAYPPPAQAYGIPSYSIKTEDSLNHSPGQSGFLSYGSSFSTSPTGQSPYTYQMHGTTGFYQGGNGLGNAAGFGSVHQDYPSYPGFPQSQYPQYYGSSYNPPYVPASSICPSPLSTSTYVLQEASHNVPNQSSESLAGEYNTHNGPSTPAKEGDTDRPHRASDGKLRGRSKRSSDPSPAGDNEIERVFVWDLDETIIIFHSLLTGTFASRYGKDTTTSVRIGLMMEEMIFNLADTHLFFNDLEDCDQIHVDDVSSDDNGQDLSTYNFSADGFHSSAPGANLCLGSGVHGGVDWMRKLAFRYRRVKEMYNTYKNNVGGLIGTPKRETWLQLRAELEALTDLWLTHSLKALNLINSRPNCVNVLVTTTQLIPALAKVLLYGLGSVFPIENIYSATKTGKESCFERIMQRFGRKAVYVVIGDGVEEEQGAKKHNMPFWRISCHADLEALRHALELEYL
Target sequence (Q15475 whole entry, looked up): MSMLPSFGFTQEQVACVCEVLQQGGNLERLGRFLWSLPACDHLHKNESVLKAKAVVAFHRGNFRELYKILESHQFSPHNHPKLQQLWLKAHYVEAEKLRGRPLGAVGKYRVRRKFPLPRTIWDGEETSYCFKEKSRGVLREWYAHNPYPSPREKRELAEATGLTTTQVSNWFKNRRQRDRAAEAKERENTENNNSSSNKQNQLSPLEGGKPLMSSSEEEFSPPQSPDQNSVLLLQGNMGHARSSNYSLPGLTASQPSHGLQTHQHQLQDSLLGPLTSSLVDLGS
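Six1/Eya2 binding was read as AlphaScreen signal after compounds were pinned into GST-Six1 plus His-tagged Eya2 (5X stock 250/500 nM) in pH 8.0 Tris/NaCl/TCEP buffer, beads added, then incubated 1 h, 37 C, dark.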
G9a block: G9a (human) methyltransferase inhibition; Q96KQ7; G9a H3K9 monomethylation, AlphaScreen, 2 h; Potency, µM (highest dose often 102 µM), inactives show at the highest dose activity, negative = inhibition, actives largely listed as inhibitors; actives 8.8% (n = 350,000); further: potency means the concentration at half of the fitted maximal effect; on the % scale 0 is the no-effect control and ±100 the full control effect; nearly all actives have a fitted effect of over 75% in size
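Signal arises when biotinylated H3K9 peptide, once monomethylated, bridges streptavidin donor and antibody-captured acceptor beads. Enzyme at 20 nM was preincubated 15 min with test compounds; peptide 500 nM and SAM 20 uM then reacted for 2 h.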
HP1b binding inh: inhibitors of HP1-beta chromodomain binding to methylated histone tails | P83916 | AlphaScreen HP1-beta / biotin-H3K9me3 peptide binding | Potency, µM (top dose mostly 114 µM), inactives show at the top dose activity change, negative = inhibition, hits mostly inhibitors | actives 0.56% (n = 390,000) | AID 540317; further: potency means the concentration at half of the fitted maximal effect; nearly all actives have a fitted effect of over 70% in size
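AlphaScreen: HP1-beta (50 nM) preformed 30 min with biotin-H3(1-18)K9me3 peptide (50 nM) in PBS pH 7.4, 0.01% Tween-20. Compound added for 30 min at RT, then streptavidin donor/nickel chelate acceptor beads (10 ug/mL) for 30 min.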
CtBP-E1A blk: inhibitors of CtBP/E1A interaction; activity change, % (test concentration not listed); actives 0.49% (n = 340,000); AlphaScreen GST-E1A/His-CtBP binding, 1536-well; stronger effect = lower value; in the data active means activity change below about -65%; inconclusive means mostly about -30% to -63%; further: on the % scale 0 is the no-effect control and ±100 the full control effect
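Protein mix (5X: 125 nM each GST-E1A, His-CtBP) was incubated with pinned compound 2 h at 37 deg C in dark, in 50 mM Tris pH 8.0 buffer with 300 mM NaCl. Glutathione donor and nickel acceptor beads followed; AlphaScreen signal read after 1 h.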
JMJD2E inh-1: inhibitors of human JMJD2E demethylase, 8HQ series round 1; AID 493212; shares compounds with BAZ2B inh; actives 89% (n = 130); JMJD2E demethylase, FDH-coupled NADH fluorescence; Potency, µM (titrated, usually from 57 µM), for the others: at the top dose activity, negative = inhibition, actives largely listed as inhibitors
JMJD2E inh-2: JMJD2E (human) demethylase inhibition, confirmation; Recombinant JMJD2E, FDH-coupled NADH fluorescence (FDH is formaldehyde dehydrogenase); shares compounds with JMJD2A Tudor; Potency, µM (series often up to 56.8 µM), for the others: top-dose activity change, negative = inhibition, hits mostly inhibitors; actives 93% (n = 140)
FDH inh: counter-screen for JMJD2E inhibitors: Pseudomonas putida formaldehyde dehydrogenase. Potency, µM (titrated, usually from 56.7 µM), inactives show at the highest dose activity, negative = inhibition, actives largely listed as inhibitors. AID 2680. shares compounds with JMJD2A Tudor. actives 10% (n = 140). FDH enzyme assay, NADH fluorescence kinetic
JMJD2E MS inh: human KDM4E demethylase inhibition; shares compounds with JMJD2A Tudor; recombinant JMJD2E demethylation, MALDI-TOF-MS; Potency, µM, most hits filed as inhibitors; actives 90% (n = 45); AID 2688;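 active means compounds whose IC50 for blocking JMJD2E demethylation is below 100 µM; inconclusive means dose dependent effect but IC50 above 100 µM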
* marks the source's active call; other numbers are inactive results; ? = inconclusive; . = no result given; [ ] = remark or other dose. In the library only some 10% were active in any assay of this set; here they are far more common. Unless noted, the call rests on the fitted dose curve; in most records, active means well fitted inhibition curve with a large enough effect; inconclusive means small, poorly fitted or top-dose-only effect; inactive means no such curve, though single readings can be large or run the other way.

SMILES	JMJD2A Tudor	BAZ2B inh	Six1-Eya2 blk	G9a block	HP1b binding inh	CtBP-E1A blk	JMJD2E inh-1	JMJD2E inh-2	FDH inh	others
Oc1ccc(COC2CCCC2)c2cccnc12	.	13µM*	.	-31%[12.7 µM]	.	.	6.3µM*	6.3µM*	-9%
Oc1ccc(CNc2cccc(F)c2)c2cccnc12	56µM*	.	.	.	.	.	1.1µM*	1.1µM*	-9%	JMJD2E MS inh=14*
Oc1ccc(CNCc2ccccc2F)c2cccnc12	25µM*	.	.	.	.	.	6.5µM*	?	-18%	JMJD2E MS inh=21*
Cc1ccc(Nc2c(-c3ccncc3)nc3ccc(C)cn23)cc1	-5%	-25%	.	-6%[59 µM]	22%	.	.	.	.
Oc1ccc(CNc2ccc(C(F)(F)F)cc2F)c2cccnc12	50µM*	.	.	.	.	.	2.2µM*	2.2µM*	-18%	JMJD2E MS inh=20*
COc1ccc(Nc2cc(O)c3ncccc3c2)cc1	.	28µM*	.	17%[12.7 µM]	.	.	11µM*	9.1µM*	-36%	JMJD2E MS inh=22*
Oc1ccc(/C=C/c2ccccc2)c2cccnc12	?	.	.	.	.	.	10µM*	4.1µM*	-27%	JMJD2E MS inh=24*
Cc1ccccc1CNC(=O)CCSCc1cnn(-c2ccccc2)c1-n1cccc1	-17%	-24%	.	?	21%	.	.	.	.
COc1cccc(-c2nn(C)c3sc(C(=O)N4CCN(c5cccc(C)c5)C(C)C4)cc23)c1 (configuration not stated)	?	.	.	?	6%	.	.	.	.
O=S(=O)(c1ccc(O)c2ncccc12)N1CCCCC1	.	.	.	.	.	.	18µM*	18µM*	-36%
O=C(NC(=S)Nc1ccc(CN2CCOCC2)cc1)c1ccc(-c2ccc(Br)cc2)o1	-22%	-5%	-5	.	18%	5	.	.	.
Oc1ccc(CNc2ccccc2Br)c2cccnc12	50µM*	.	.	.	.	.	3.5µM*	3.5µM*	-9%	JMJD2E MS inh=24*
COC(=O)c1cc2oc(C)cc2n1CC(=O)Nc1ccc(C)c(C)c1	-25%	-6%	-10	?	2%	-16	.	.	.
CN(C)CCCNC(=O)c1ccc(-c2cc(O)c3ncccc3c2)cc1	20µM*	7.1µM*	.	5%[12.7 µM]	-33%	.	32µM*	16µM*	0%
CSc1ccc(CCNC(=O)Cn2c(C)c3cnn(-c4ccccc4)c(=O)c3c2C)cc1	-15%	-2%	.	-29%[59 µM]	21%	.	.	.	.
COC(=O)[C@H](C)[C@@H]1C[C@@]1(C)[C@@H](NC(=O)OCc1ccccc1)c1ccccc1	10%	-5%	1	-7%	50%	-19	.	.	.
Cc1cnc2c(O)cccc2c1	.	.	.	.	.	.	?	?	0%
CCCCCC/C=C/c1ccc(OC)c(C2C3C=CCC(C)C3C(=O)N2Cc2ccccc2)c1 (configuration not stated)	7%	.	.	.	46%	.	.	.	.
Cc1ccccc1N(C(=O)CCCC(=O)Nc1ccccn1)C(C(=O)NC1CCCC1)c1ccc(O)cc1 (configuration not stated)	-10%	-1%	-1	-8%	19%	0	.	.	.
Cn1c2cc(S(C)(=O)=O)sc2c2cnn(Cc3ccccc3F)c(=O)c21	-1%	.	.	.	.	.	.	.	.
Oc1cccc2cc(C3CC3)cnc12	.	.	.	.	.	.	20µM*	20µM*	-18%
CC(=O)Oc1ccc(C(=O)NCCc2ccccc2)cc1	-6%	-4%	1	-6%	32%	16	.	.	.
CC(C)(C)OC(=O)N1C2C=CC1C1=COCCN1C2=O (configuration not stated)	-9%	.	.	.	32%	.	.	.	.
NC(=O)c1ccnc2c(O)cccc12	22µM*	1.8µM*	.	-31%[0.501 µM]	24%	.	3.2µM*	?	-27%
CN1CCN(C(=O)c2ccc(S(=O)(=O)Nc3ccccc3)cc2)CC1	11%	-1%	2	6%[12.7 µM]	51%	9	.	.	.
SMILES	JMJD2A Tudor	BAZ2B inh	Six1-Eya2 blk	G9a block	HP1b binding inh	CtBP-E1A blk	JMJD2E inh-1	JMJD2E inh-2	FDH inh	others
Cc1ccc2c(c1)cc1c(=O)n(CC(=O)NC(C)CCc3ccccc3)nc(C)n12 (configuration not stated)	-2%	-12%	.	0%[59 µM]	30%	.	.	.	.
Oc1ccc(CCc2c(F)cccc2F)c2cccnc12	-18%	.	.	.	.	.	8.1µM*	13µM*	0%	JMJD2E MS inh=39*
COc1cc2ccccc2cc1C(=O)N1CCN(c2nc3c(C)cc(C)cc3s2)CC1	-20%	-30%	.	-25%[59 µM]	15%	.	.	.	.
CC(C)(C)c1cc[n+](C2=C([O-])c3ccccc3C(=O)/C2=N\S(=O)(=O)c2cccs2)cc1	-25%	-28%	-1	.	-15%	-1	.	.	.
CCc1ccc(C2=C(C)C(N3CCC(C(=O)Nc4ccc(F)cc4)CC3)=NS2(=O)=O)cc1	?	-38%	.	7%[59 µM]	?	.	.	.	.
CN(C)c1cnc2c(O)cccc2c1	.	.	.	.	.	.	20µM*	18µM*	-27%
O=C(CCCN1C(=O)/C(=C\c2cccs2)SC1=S)Nc1cccc(C(=O)O)c1	?	-36%	-14	?	-1%	-15	.	.	.
O=S(=O)(NCc1ccccc1)c1ccc(O)c2ncccc12	.	.	.	.	.	.	32µM*	23µM*	-36%
Oc1cc(Nc2ccncc2)cc2cccnc12	20µM*	4µM*	.	-27%[12.7 µM]	41%	.	25µM*	25µM*	-9%	JMJD2E MS inh=20*
CN(C)c1ccc(-c2cc(O)c3ncccc3c2)cc1	?	1%	.	-4%[12.7 µM]	28%	.	16µM*	16µM*	-9%
O=S(=O)(Nc1ccccc1F)c1ccc(O)c2ncccc12	.	.	.	.	.	.	29µM*	13µM*	-36%
